# Experiments:
# Assay in all cases: SPOT peptide array binding signal intensity (averaged, normalized) (arbitrary units (background-subtracted, floor 0; scale differs between SH3 domains)); higher = stronger binding of the SH3 domain to the peptide
# [1] = target: AgAbp1
# How it was run: (§1)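 GST-fused SH3 domains, from four yeast species, were produced in E. coli BL21(DE3) and captured on glutathione Sepharose. Membranes of cellulose carrying synthetic 15-mer peptides, in which cysteines had been replaced by serines, were exposed to each domain at 10 μg/ml overnight at 4°C in TBS-based blocking buffer. After anti-GST antibody, an HRP anti-mouse secondary and luminol, spots were imaged and quantified using Genespotter. Binding signal is normalized and background-subtracted spot intensity, averaged over replicates, in arbitrary units that differ between domains.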
# [2] = target: AgBbc1
# How it was run: as §1
# [3] = target: AgBem1-D1
# How it was run: as §1
# [4] = target: AgBzz1-D1
# How it was run: as §1
# [5] = target: AgBzz1-D2
# How it was run: as §1
# [6] = target: AgCyk3
# How it was run: as §1
# [7] = target: AgFus1
# How it was run: as §1
# [8] = target: AgHof1
# How it was run: as §1
# [9] = target: AgHse1
# How it was run: as §1
# [10] = target: AgLsb1
# How it was run: as §1
# [11] = target: AgLsb4
# How it was run: as §1
# [12] = target: AgMyo5
# How it was run: as §1
# [13] = target: AgNbp2
# How it was run: as §1
# [14] = target: AgRvs167
# How it was run: as §1
# [15] = target: AgSho1
# How it was run: as §1
# [16] = target: AgSla1-D1-D2
# How it was run: as §1
# [17] = target: AgSla1-D3
# How it was run: as §1
# [18] = target: CaAbp1-D1
# How it was run: as §1
# [19] = target: CaAbp1-D2
# How it was run: as §1
# [20] = target: CaBbc1
# How it was run: as §1
# [21] = target: CaBem1-D1
# How it was run: as §1
# [22] = target: CaBzz1-D1
# How it was run: as §1
# [23] = target: CaBzz1-D2
# How it was run: as §1
# [24] = target: CaCyk3
# How it was run: as §1
# [25] = target: CaFus1
# How it was run: as §1
# [26] = target: CaHof1
# How it was run: as §1
# [27] = target: CaHse1
# How it was run: as §1
# [28] = target: CaLsb1
# How it was run: as §1
# [29] = target: CaLsb4
# How it was run: as §1
# [30] = target: CaMyo5
# How it was run: as §1
# [31] = target: CaNbp2
# How it was run: as §1
# [32] = target: CaRvs167
# How it was run: as §1
# [33] = target: CaRvs167-3
# How it was run: as §1
# [34] = target: CaSho1
# How it was run: as §1
# [35] = target: CaSla1-D1-D2
# How it was run: as §1
# [36] = target: CaSla1-D3
# How it was run: as §1
# [37] = target: ScAbp1
# How it was run: as §1
# [38] = target: ScBbc1
# How it was run: as §1
# [39] = target: ScBem1-D1
# How it was run: as §1
# [40] = target: ScBzz1-D1
# How it was run: as §1
# [41] = target: ScBzz1-D2
# How it was run: as §1
# [42] = target: ScCyk3
# How it was run: as §1
# [43] = target: ScFus1
# How it was run: as §1
# [44] = target: ScHof1
# How it was run: as §1
# [45] = target: ScHse1
# How it was run: as §1
# [46] = target: ScLsb1
# How it was run: as §1
# [47] = target: ScLsb2
# How it was run: as §1
# [48] = target: ScLsb3
# How it was run: as §1
# [49] = target: ScLsb4
# How it was run: as §1
# [50] = target: ScMyo3
# How it was run: as §1
# [51] = target: ScMyo5
# How it was run: as §1
# [52] = target: ScNbp2
# How it was run: as §1
# [53] = target: ScPex13
# How it was run: as §1
# [54] = target: ScRvs167
# How it was run: as §1
# [55] = target: ScSho1
# How it was run: as §1
# [56] = target: ScSla1-D1-D2
# How it was run: as §1
# [57] = target: ScSla1-D3
# How it was run: as §1
# [58] = target: SpAbp1-D1
# How it was run: as §1
# [59] = target: SpBbc1
# How it was run: as §1
# [60] = target: SpBzz1-D1
# How it was run: as §1
# [61] = target: SpBzz1-D2
# How it was run: as §1
# [62] = target: SpCyk3
# How it was run: as §1
# [63] = target: SpHof1
# How it was run: as §1
# [64] = target: SpHof1-2
# How it was run: as §1
# [65] = target: SpHof1-3
# How it was run: as §1
# [66] = target: SpHse1
# How it was run: as §1
# [67] = target: SpLsb1
# How it was run: as §1
# [68] = target: SpLsb4
# How it was run: as §1
# [69] = target: SpMyo1
# How it was run: as §1
# [70] = target: SpNbp2
# How it was run: as §1
# [71] = target: SpPex13
# How it was run: as §1
# [72] = target: SpRvs167
# How it was run: as §1
# [73] = target: SpSla1-D1-D2
# How it was run: as §1
# [74] = target: SpSla1-D3
# How it was run: as §1
binder,measurement,setting,value
SSTPTTPERPKRKSG,SPOT peptide array binding signal intensity,[1],128
same,SPOT peptide array binding signal intensity,[2],2110
same,SPOT peptide array binding signal intensity,[3],≤ 0
same,SPOT peptide array binding signal intensity,[4],36.5
same,SPOT peptide array binding signal intensity,[5],21
same,SPOT peptide array binding signal intensity,[6],2
same,SPOT peptide array binding signal intensity,[7],≤ 0
same,SPOT peptide array binding signal intensity,[8],≤ 0
same,SPOT peptide array binding signal intensity,[9],≤ 0
same,SPOT peptide array binding signal intensity,[10],1
same,SPOT peptide array binding signal intensity,[11],602
same,SPOT peptide array binding signal intensity,[12],≤ 0
same,SPOT peptide array binding signal intensity,[13],≤ 0
same,SPOT peptide array binding signal intensity,[14],18.3
same,SPOT peptide array binding signal intensity,[15],≤ 0
same,SPOT peptide array binding signal intensity,[16],≤ 0
same,SPOT peptide array binding signal intensity,[17],1.25
same,SPOT peptide array binding signal intensity,[18],514
same,SPOT peptide array binding signal intensity,[19],1000
same,SPOT peptide array binding signal intensity,[20],2820
same,SPOT peptide array binding signal intensity,[21],8
same,SPOT peptide array binding signal intensity,[22],63.5
same,SPOT peptide array binding signal intensity,[23],36.2
same,SPOT peptide array binding signal intensity,[24],166
same,SPOT peptide array binding signal intensity,[25],48.5
same,SPOT peptide array binding signal intensity,[26],0.5
same,SPOT peptide array binding signal intensity,[27],≤ 0
same,SPOT peptide array binding signal intensity,[28],≤ 0
same,SPOT peptide array binding signal intensity,[29],7900
same,SPOT peptide array binding signal intensity,[30],0.25
same,SPOT peptide array binding signal intensity,[31],28.5
same,SPOT peptide array binding signal intensity,[32],110
same,SPOT peptide array binding signal intensity,[33],≤ 0
same,SPOT peptide array binding signal intensity,[34],9.5
same,SPOT peptide array binding signal intensity,[35],480
same,SPOT peptide array binding signal intensity,[36],≤ 0
same,SPOT peptide array binding signal intensity,[37],66
same,SPOT peptide array binding signal intensity,[38],2030
same,SPOT peptide array binding signal intensity,[39],3
same,SPOT peptide array binding signal intensity,[40],15
same,SPOT peptide array binding signal intensity,[41],7.5
same,SPOT peptide array binding signal intensity,[42],≤ 0
same,SPOT peptide array binding signal intensity,[43],≤ 0
same,SPOT peptide array binding signal intensity,[44],≤ 0
same,SPOT peptide array binding signal intensity,[45],33.5
same,SPOT peptide array binding signal intensity,[46],260
same,SPOT peptide array binding signal intensity,[47],1
same,SPOT peptide array binding signal intensity,[48],5780
same,SPOT peptide array binding signal intensity,[49],836
same,SPOT peptide array binding signal intensity,[50],≤ 0
same,SPOT peptide array binding signal intensity,[51],≤ 0
same,SPOT peptide array binding signal intensity,[52],≤ 0
same,SPOT peptide array binding signal intensity,[53],78.2
same,SPOT peptide array binding signal intensity,[54],902
same,SPOT peptide array binding signal intensity,[55],≤ 0
same,SPOT peptide array binding signal intensity,[56],290
same,SPOT peptide array binding signal intensity,[57],15
same,SPOT peptide array binding signal intensity,[58],85
same,SPOT peptide array binding signal intensity,[59],22.2
same,SPOT peptide array binding signal intensity,[60],64
same,SPOT peptide array binding signal intensity,[61],≤ 0
same,SPOT peptide array binding signal intensity,[62],≤ 0
same,SPOT peptide array binding signal intensity,[63],2.5
same,SPOT peptide array binding signal intensity,[64],2
same,SPOT peptide array binding signal intensity,[65],177
same,SPOT peptide array binding signal intensity,[66],11
same,SPOT peptide array binding signal intensity,[67],1030
same,SPOT peptide array binding signal intensity,[68],8450
same,SPOT peptide array binding signal intensity,[69],≤ 0
same,SPOT peptide array binding signal intensity,[70],≤ 0
same,SPOT peptide array binding signal intensity,[71],≤ 0
same,SPOT peptide array binding signal intensity,[72],450
same,SPOT peptide array binding signal intensity,[73],8
same,SPOT peptide array binding signal intensity,[74],≤ 0

# From the supplement of paper PMC4466140
